Calb FLC = C. albicans growth modulation with fluconazole | growth inhibition, % (test concentration not listed) | 300,000 tested, 0.57% active | C. albicans CaCi-2 (fluconazole-resistant clinical isolate) + fluconazole, Alamar Blue growth, 48 h;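 active = growth inhibition above about 58% in most replicates, limit read from the data, passing the limit was not always enough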;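 note: all wells also contain fluconazole at 8 µg/ml as a sub-toxic cotreatment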
Beta apoptosis = blocks beta cell apoptosis. protection from apoptosis, % (concentration not given with the values). INS-1E cytokine-induced death, ATP luminescence, 48 h; percent of positive-control rescue, neutral wells zero. 300,000 tested, 0.8% active;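 active = Every replicate reaches about 75%, or at least half do and their mean reaches it too, limit read from the data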;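 note: higher means more ATP so stronger rescue from cytokine killing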
Shn3 3UTR inh = Schnurri-3 reporter inhibition in Clone20 osteoblasts. Clone20 osteoblast Shn3 3'UTR firefly luciferase, 24 h. inhibition, % at 12.5 µM. 360,000 tested, 0.52% active;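 active = mean inhibition of at least 75% with every replicate also reaching 75%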
697 NFkB inh = lowers PMA/ionomycin-induced NF-kB signal in 697 B cells; inhibition, % at 4 µM; 330,000 tested, 0.33% active; 697 B-cell NF-kB luciferase reporter, 16 h; in the data active = inhibition above about 35%
Jurkat NFkB inh = lowers PMA/ionomycin-induced NF-kB signal in Jurkat cells; PMA/ionomycin-induced NF-kB luciferase reporter, luminescence; inhibition, % at 4 µM; 330,000 tested, 0.53% active; AID 435003; in the data active = inhibition above about 50%
A number is an active result; ! = not active in a repeat. Sampled rows, rich in hits. Any-hit rate of the full collection: about 2%.

Cc1ccc(C2CC2C(=O)NNC(=S)Nc2cccc(Cl)c2)cc1 (configuration not stated) was read as Calb FLC 112, Beta apoptosis inactive, Shn3 3UTR inh inactive, 697 NFkB inh inactive and Jurkat NFkB inh inactive.
Screening O=c1[nH]c(=O)n(Cc2ccco2)c2c1C(C(F)(F)F)(C(F)(F)F)N=C(c1ccc(F)cc1)N2 returned Calb FLC inactive, Beta apoptosis 102, Shn3 3UTR inh inactive, 697 NFkB inh inactive and Jurkat NFkB inh inactive.
Screening CC/C(C)=N/Nc1cccc([N+](=O)[O-])c1 returned Calb FLC 92, Beta apoptosis inactive, Shn3 3UTR inh inactive, 697 NFkB inh inactive and Jurkat NFkB inh inactive.
O=C(Oc1ccc2c3c(c(=O)oc2c1)CCCC3)c1cccs1 was read as Calb FLC inactive, Beta apoptosis inactive, Shn3 3UTR inh inactive, 697 NFkB inh inactive and Jurkat NFkB inh inactive.
For COc1ccc(CC(=O)NNC(=O)c2cnccn2)cc1 the results were Calb FLC inactive, Beta apoptosis inactive, Shn3 3UTR inh inactive, 697 NFkB inh inactive and Jurkat NFkB inh inactive.
For CCC(=O)NC(C)c1cc(Cl)c2cccnc2c1O (configuration not stated) the results were Beta apoptosis inactive, Shn3 3UTR inh 91, 697 NFkB inh inactive and Jurkat NFkB inh inactive.
Screening COc1cccc(OCC(O)CN2CCC(CN3C(=O)c4cccc5cccc(c45)C3=O)CC2)c1 (configuration not stated) returned Calb FLC inactive, Beta apoptosis inactive, Shn3 3UTR inh inactive, 697 NFkB inh inactive and Jurkat NFkB inh inactive.
For CCCCCCSc1nnc2[nH]c(=O)cc(N)n12 the results were Calb FLC 94, Beta apoptosis inactive, Shn3 3UTR inh inactive, 697 NFkB inh inactive and Jurkat NFkB inh inactive.
`O=S(=O)(c1ccc(NC(=S)N/N=C/c2ccc(O)c(O)c2)cc1)N1CCOCC1` gave Calb FLC inactive, Beta apoptosis inactive, Shn3 3UTR inh inactive, 697 NFkB inh inactive and Jurkat NFkB inh inactive.
CCCOc1cc(NCc2ccccc2)c2ncn(C(C)C)c2c1 was read as Beta apoptosis 123.7, Shn3 3UTR inh inactive, 697 NFkB inh inactive and Jurkat NFkB inh inactive.
For COc1ccc(-n2nc(C(=O)NCC(=O)N3CCN(c4ccccc4)CC3)c3ccccc3c2=O)c(OC)c1 the results were Calb FLC 79, Beta apoptosis inactive, Shn3 3UTR inh inactive, 697 NFkB inh inactive and Jurkat NFkB inh inactive.
`Clc1ccccc1Nc1nnc(-c2ccncc2)s1` gave Calb FLC inactive, Beta apoptosis 75, Shn3 3UTR inh inactive, 697 NFkB inh inactive and Jurkat NFkB inh inactive.
`COc1ccc(NCC(=O)NN=C2CCS(=O)(=O)c3ccc(F)cc32)cc1` gave Beta apoptosis inactive, Shn3 3UTR inh inactive, 697 NFkB inh inactive and Jurkat NFkB inh inactive.
Screening C=CCn1c(=O)c2ccccc2n2c(SCC(=O)/C(C#N)=C(\C)N)nnc12 returned Calb FLC inactive, Beta apoptosis inactive, Shn3 3UTR inh 93!, 697 NFkB inh inactive and Jurkat NFkB inh inactive.
For COc1ccc(C(=O)NC(=O)COC(=O)C2CC2C)cc1 (configuration not stated) the results were Beta apoptosis inactive, Shn3 3UTR inh inactive, 697 NFkB inh inactive and Jurkat NFkB inh inactive.
Screening O=C(Nc1nnc(-c2ccncc2)o1)c1ccc2ccccc2c1 returned Calb FLC 90, Shn3 3UTR inh inactive, 697 NFkB inh inactive and Jurkat NFkB inh inactive.
Screening Cc1cccc(C(=O)Nc2nnc(-c3ccncc3)o2)c1 returned Calb FLC inactive, Beta apoptosis inactive, Shn3 3UTR inh inactive, 697 NFkB inh inactive and Jurkat NFkB inh inactive.
`COc1ccccc1NC(=S)NN=C(C)c1ccccn1` gave Shn3 3UTR inh 91.
For O=C(Nc1cccc(C(F)(F)F)c1)c1cccnc1 the results were Calb FLC 117, Beta apoptosis inactive, Shn3 3UTR inh inactive, 697 NFkB inh inactive and Jurkat NFkB inh inactive.
C=C1C(=O)[C@]23C[C@H]1CC[C@H]2[C@]1(C)[C@@H](OC(C)=O)CC[C@@](C)(C(=O)O)[C@H]1C[C@@H]3O was read as Shn3 3UTR inh inactive.
`COc1cccc(S(=O)(=O)N(C)C[C@H]2OCc3cnnn3CCCC(=O)N([C@H](C)CO)C[C@H]2C)c1` gave Shn3 3UTR inh inactive.
COCCN=C1N[C@@H](c2cccc(C(F)(F)F)c2)C(C(=O)OC)=C(C)N1Cc1ccccc1 was read as Calb FLC inactive, Beta apoptosis inactive, Shn3 3UTR inh inactive, 697 NFkB inh inactive and Jurkat NFkB inh inactive.
`O=C1c2ccccc2C(=O)C1c1ccc(Cl)cc1` gave Calb FLC inactive, Beta apoptosis inactive, Shn3 3UTR inh inactive, 697 NFkB inh inactive and Jurkat NFkB inh inactive.
Screening Cc1ccc([C@H]2C[C@@H](n3cc(COC(=O)c4ccccc4)nn3)[C@H](O)CN2C(=O)C2CCCCC2)cc1 returned Shn3 3UTR inh inactive.
Cc1ccc(-n2c(-c3ccccc3)cc(/C=N/NC(=O)CC#N)c2-c2ccccc2)cc1 was read as Calb FLC inactive, Beta apoptosis 123, 697 NFkB inh inactive and Jurkat NFkB inh inactive.
COc1cc(CN2CCc3ccccc3C2)cc([N+](=O)[O-])c1O was read as Calb FLC inactive, Beta apoptosis inactive, Shn3 3UTR inh inactive, 697 NFkB inh inactive and Jurkat NFkB inh inactive.
For Cc1ccc(NC(=O)Cn2c(=O)cnc3ccccc32)cc1S(=O)(=O)N1CCOCC1 the results were Beta apoptosis inactive, Shn3 3UTR inh inactive, 697 NFkB inh inactive and Jurkat NFkB inh inactive.
For O=[N+]([O-])c1cnc(Sc2ccncn2)c([N+](=O)[O-])c1 the results were Shn3 3UTR inh inactive.
For C=Cc1ccc(Cn2c(C)c(C(=O)NCc3ccccc3C(F)(F)F)sc2=O)cc1 the results were Shn3 3UTR inh inactive.
`CCN(CC(=O)Nc1c(F)cccc1F)C(=O)c1ccc2c(c1)C(=O)N(c1ccccc1C)C2=O` gave Shn3 3UTR inh inactive.
For CC(=O)c1sc(NC(=O)CCS(=O)(=O)c2ccccc2)nc1C the results were Calb FLC 85.5, Beta apoptosis inactive, Shn3 3UTR inh inactive, 697 NFkB inh inactive and Jurkat NFkB inh inactive.
`Cc1cc(NC(=O)c2ccc(NC(=O)c3cccs3)cc2)no1` gave Calb FLC inactive, Beta apoptosis inactive, Shn3 3UTR inh inactive, 697 NFkB inh inactive and Jurkat NFkB inh inactive.
`Cc1nc(Nc2cnc(/C=C/c3cc(C(=O)Nc4cccc(C(F)(F)F)c4)ccc3C)cn2)cc(N2CCNCC2)n1` gave Calb FLC inactive, Beta apoptosis 107, 697 NFkB inh inactive and Jurkat NFkB inh inactive.
